Experiment [1] in a line: BSK_LPS_PGE2: BioMAP Diversity Plus: LPS Assay for Prostaglandin E2 (PGE2) Biomarker Activity (AID 2283082). Particulars: primary human HUVEC with PBMC; actives raise or lower the signal. Summed up:
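HUVEC plus PBMC co-culture stimulated with LPS; secreted PGE2 quantified by ELISA 24 h after chemical dosing. Activity fitted bidirectionally against DMSO as negative control and baseline; parallel SRB total-protein staining served as cytotoxicity check.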

Read-out in experiment [2]: Tissue Factor, F3 (gene 2152)
The experiment can be described thus: BSK_LPS_TissueFactor: BioMAP Diversity Plus: LPS Assay for Tissue Factor Biomarker Activity (AID 2283084). The following applies: primary human HUVEC with PBMC; actives raise or lower the signal. The essentials:
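Human umbilical vein endothelial cells co-cultured with peripheral blood mononuclear cells were dosed and stimulated with LPS. Cell-surface CD142 was quantified by ELISA at 24 h. Activity was fitted bidirectionally against DMSO baseline.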

Read-out in experiment [3]: Vascular cell adhesion molecule 1 (VCAM1), VCAM1 (gene 7412)
Put plainly: BSK_LPS_VCAM1: BioMAP Diversity Plus: LPS Assay for Vascular cell adhesion molecule 1 (VCAM1) Biomarker Activity (AID 2283086). Particulars: primary human HUVEC with PBMC; actives raise or lower the signal. Summed up: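 Human umbilical vein endothelial cells co-cultured with peripheral blood mononuclear cells under LPS stimulation were exposed to test chemical for 24 h. VCAM-1 levels were then measured by ELISA, with bidirectional curve fitting relative to DMSO as negative control and baseline.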

Read-out in experiment [4]: CD38, CD38 (gene 952)
The experiment can be described thus: BSK_SAg_CD38: BioMAP Diversity Plus: SAg Assay for CD38 Biomarker Activity (AID 2283087). Particulars: primary human HUVEC with PBMC; actives raise or lower the signal. Summed up:
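Fluorescence ELISA of cell-surface CD38 served as the read-out, with either increase or decrease fitted against DMSO controls. Cells were a human umbilical vein endothelium plus PBMC co-culture under SEB/TSST-1 stimulation, measured 24 h after dosing.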

Read-out in experiment [5]: CD40, CD40 (gene 958)
The experiment can be described thus: BSK_SAg_CD40: BioMAP Diversity Plus: SAg Assay for CD40 Biomarker Activity (AID 2283088). The following applies: primary human HUVEC with PBMC; actives raise or lower the signal. The essentials: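 Human umbilical vein endothelial cells co-cultured with PBMC; CD40 levels measured by ELISA with fluorescence read-out 24 h after chemical dosing. Gain or loss of signal fitted bidirectionally against DMSO baseline.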

Read-out in experiment [6]: CD69, CD69 (gene 969)
Put plainly: BSK_SAg_CD69: BioMAP Diversity Plus: SAg Assay for CD69 Biomarker Activity (AID 2283089).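 On AC50: cell surface CD69 protein quantified by ELISA with fluorescence detection.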 Particulars: primary human HUVEC with PBMC; actives raise or lower the signal. The essentials: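 Endothelial/PBMC co-culture; chemical added; 24 h incubation; CD69 ELISA with fluorescence detection; bidirectional fit vs DMSO.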

Read-out in experiment [7]: Monocyte Chemoattractant Protein-1 (MCP1), CCL2 (gene 6347)
Put plainly: BSK_SAg_MCP1: BioMAP Diversity Plus: SAg Assay for Monocyte Chemoattractant Protein-1 (MCP1) Biomarker Activity (AID 2283090). Particulars: primary human HUVEC with PBMC; actives raise or lower the signal. The essentials:
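MCP-1 levels in the endothelial–PBMC SAg co-culture were quantified by ELISA at 24 h post-dosing; both increases and decreases versus DMSO scored. Cytotoxicity monitored by SRB total protein in parallel cultures.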

Read-out in experiment [8]: E-selectin (Homo sapiens) (UniProt P16581)
Put plainly: BSK_SAg_Eselectin: BioMAP Diversity Plus: SAg Assay for Eselectin Biomarker Activity (AID 2283091). Particulars: primary human HUVEC with PBMC; actives raise or lower the signal. Summed up: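 HUVEC co-cultured with PBMC, compound dosed then read at 24 h; E-selectin measured by ELISA. Activity fitted bidirectionally against DMSO as negative control and baseline.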

Read-out in experiment [9]: Monokine induced gamma interferon (MIG), CXCL9 (gene 4283)
The experiment can be described thus: BSK_SAg_MIG: BioMAP Diversity Plus: SAg Assay for Monokine induced gamma interferon (MIG) Biomarker Activity (AID 2283092). Particulars: primary human HUVEC with PBMC; actives raise or lower the signal. The essentials: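 Measures CXCL9 protein by ELISA in a human vascular primary-cell co-culture (umbilical vein endothelium with PBMC) 24 h after chemical addition. Activity is scored up or down from the DMSO control.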

Experiment [10] is described as follows: BSK_SAg_PBMCCytotoxicity: PBMC Cytotoxicity Assessment in the BioMAP Diversity Plus: SAg Assay (AID 2283093).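 Further: PBMC viability measured as Alamar Blue reduction fluorescence at 546/580 nm; fitted both ways against DMSO so a hit may be loss or gain of signal.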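 On AC50: PBMC superantigen activated with SEB plus TSST-1 one hour after compound addition.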 Particulars: primary human HUVEC with PBMC. Summed up:
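HUVEC/PBMC co-culture; PBMC exposed to chemical 1 h before SEB and TSST-1 activation (20 ng/mL each), incubated 90 h, then Alamar Blue 6 h, fluorescence 546/580 nm. Bidirectional fit versus DMSO baseline.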

Read-out in experiment [11]: Interleukin-8 (IL8), CXCL8 (gene 3576)
The experiment can be described thus: BSK_SAg_IL8: BioMAP Diversity Plus: SAg Assay for Interleukin-8 (IL8) Biomarker Activity (AID 2283094). Particulars: primary human HUVEC with PBMC; actives raise or lower the signal. The essentials:
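Human umbilical vein endothelial cells co-cultured with peripheral blood mononuclear cells; IL-8 measured by ELISA 24 h after chemical dosing. Bidirectional concentration-response fitting used DMSO as negative control and activity baseline.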

Experiment [12] can be described thus: BSK_SAg_Proliferation: Cell Proliferation Assessment in the BioMAP Diversity Plus: SAg Assay (AID 2283095).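 Further: relative cell number as total protein by SRB absorbance in sub-confluent culture.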 Particulars: primary human HUVEC with PBMC. The essentials:
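Human umbilical vein endothelial cells co-cultured with peripheral blood mononuclear cells; total protein measured by sulforhodamine B staining (0.1% SRB after 10% TCA fixation), absorbance at 560 nm, at 96 h. Bidirectional fit against DMSO baseline.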

A short description of experiment [13]: BSK_SAg_SRB: Viability Assessment in the BioMAP Diversity Plus: SAg Assay (AID 2283096).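 Further: cells read one day after compound addition; hits may be either gain or loss of signal compared with DMSO.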 The following applies: primary human HUVEC with PBMC. The essentials:
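Human umbilical vein endothelial cells co-cultured with PBMC, read 24 h after compound dosing. Total protein measured by sulforhodamine B staining (0.1% SRB after 10% TCA fixation, absorbance 560 nm); bidirectional fit versus DMSO baseline.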

Read-out in experiment [14]: Macrophage colony-stimulating factor (MCSF), CSF1 (gene 1435)
Put plainly: BSK_LPS_MCSF: BioMAP Diversity Plus: LPS Assay for Macrophage colony-stimulating factor (MCSF) Biomarker Activity (AID 2283083). The following applies: primary human HUVEC with PBMC; actives raise or lower the signal. Summed up: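 Human umbilical vein endothelial cells co-cultured with peripheral blood mononuclear cells were exposed to compound for 24 h. M-CSF levels were measured by ELISA, and bidirectional curve fitting used DMSO as the negative control and baseline.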

Read-out in experiment [15]: Tumor necrosis factor (Homo sapiens) (UniProt P01375)
Put plainly: BSK_LPS_TNFa: BioMAP Diversity Plus: LPS Assay for Tumour Necrosis Factor alpha (TNFa) Biomarker Activity (AID 2283085). Particulars: primary human HUVEC with PBMC; actives raise or lower the signal. The essentials:
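Human umbilical vein endothelial cells co-cultured with PBMC were exposed to test chemical and TNFa measured by ELISA 24 h after dosing. Bidirectional curve fitting was done relative to DMSO as negative control and baseline.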

The target of experiment [16] is human CYP2B6, CYP2B6 (gene 1555) (UniProt P20813). Put plainly: NVS_ADME_hCYP2B6: NovaScreen (NVS) CYP450-related Enzyme Activity (ADME) Assay for human CYP2B6 (AID 2283101; active means hit-call score of the fitted dose curve at least 0.9, where 1 is the maximum). Summed up: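 Recombinant protein, specific fluorescent substrate, read at 1 h post-dosing. Primary: single 10 uM, duplicate; follow-up: concentration series. Activity = signal loss vs acetonitrile baseline, with positive and negative controls on every plate.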
Sequence of human CYP2B6, CYP2B6 (gene 1555) (P20813 whole entry, looked up): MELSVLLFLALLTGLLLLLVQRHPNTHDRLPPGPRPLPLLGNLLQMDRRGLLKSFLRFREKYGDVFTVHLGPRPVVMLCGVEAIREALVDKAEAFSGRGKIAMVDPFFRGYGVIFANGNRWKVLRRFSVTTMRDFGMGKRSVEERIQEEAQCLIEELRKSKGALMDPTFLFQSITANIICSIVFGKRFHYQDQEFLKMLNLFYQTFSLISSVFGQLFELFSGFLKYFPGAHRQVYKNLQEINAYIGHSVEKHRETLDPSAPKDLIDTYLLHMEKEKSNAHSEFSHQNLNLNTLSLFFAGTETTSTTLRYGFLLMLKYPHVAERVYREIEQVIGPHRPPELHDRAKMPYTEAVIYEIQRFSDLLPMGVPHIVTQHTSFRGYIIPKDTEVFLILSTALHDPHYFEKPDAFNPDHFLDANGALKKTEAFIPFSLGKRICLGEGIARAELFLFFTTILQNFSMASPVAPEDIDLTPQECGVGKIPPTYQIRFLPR

In experiment [17] the target is human CYP1A2, CYP1A2 (gene 1544) (UniProt P05177). Put plainly: NVS_ADME_hCYP1A2: NovaScreen (NVS) CYP450-related Enzyme Activity (ADME) Assay for human CYP1A2 (AID 2283102; active means hit-call score of the fitted dose curve at least 0.9, where 1 is the maximum). Summed up:
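Cell-free recombinant human CYP1A2 expressed in insect cells, with fluorogenic substrate; fluorescence intensity read 0.5 h after dosing. Loss of signal relative to acetonitrile baseline scored. Primary screen in duplicate at 10 uM; actives retested in concentration series.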

Experiment [18] concerns the target human CYP2C9, CYP2C9 (gene 1559) (UniProt P11712). Put plainly: NVS_ADME_hCYP2C9: NovaScreen (NVS) CYP450-related Enzyme Activity (ADME) Assay for human CYP2C9 (AID 2283108; active means hit-call score of the fitted dose curve at least 0.9, where 1 is the maximum). Summed up:
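Recombinant human CYP2C9 expressed in SF9 cells, fluorogenic substrate, fluorescence read 0.75 h after dosing. Chemicals first run in duplicate at 10 uM, with actives followed in concentration series; loss of signal versus acetonitrile baseline.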

Results filed as inconclusive are left out. The source made the active and inactive calls. How the source made its calls, unless noted: active means hit-call score of the fitted dose curve at least 0.9, where 1 is the maximum; inactive means score below 0.9.

Sequence of E-selectin (Homo sapiens) (P16581 whole entry, looked up): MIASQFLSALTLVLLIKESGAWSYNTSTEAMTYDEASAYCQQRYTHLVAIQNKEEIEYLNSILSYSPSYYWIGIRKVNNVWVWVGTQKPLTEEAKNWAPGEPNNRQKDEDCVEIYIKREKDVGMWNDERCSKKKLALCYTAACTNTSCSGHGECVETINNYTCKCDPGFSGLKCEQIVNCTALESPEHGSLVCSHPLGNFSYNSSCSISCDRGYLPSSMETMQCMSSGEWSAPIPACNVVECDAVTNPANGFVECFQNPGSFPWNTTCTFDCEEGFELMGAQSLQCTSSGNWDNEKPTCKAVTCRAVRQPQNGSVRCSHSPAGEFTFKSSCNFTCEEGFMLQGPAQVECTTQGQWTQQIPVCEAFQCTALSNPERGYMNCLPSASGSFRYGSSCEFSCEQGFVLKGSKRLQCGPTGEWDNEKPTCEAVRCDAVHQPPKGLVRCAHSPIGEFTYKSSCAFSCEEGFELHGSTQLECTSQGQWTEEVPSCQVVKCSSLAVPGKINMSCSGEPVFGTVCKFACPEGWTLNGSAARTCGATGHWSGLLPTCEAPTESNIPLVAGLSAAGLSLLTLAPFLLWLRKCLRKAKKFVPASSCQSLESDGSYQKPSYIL
Sequence of human CYP2C9, CYP2C9 (gene 1559) (P11712 whole entry, looked up): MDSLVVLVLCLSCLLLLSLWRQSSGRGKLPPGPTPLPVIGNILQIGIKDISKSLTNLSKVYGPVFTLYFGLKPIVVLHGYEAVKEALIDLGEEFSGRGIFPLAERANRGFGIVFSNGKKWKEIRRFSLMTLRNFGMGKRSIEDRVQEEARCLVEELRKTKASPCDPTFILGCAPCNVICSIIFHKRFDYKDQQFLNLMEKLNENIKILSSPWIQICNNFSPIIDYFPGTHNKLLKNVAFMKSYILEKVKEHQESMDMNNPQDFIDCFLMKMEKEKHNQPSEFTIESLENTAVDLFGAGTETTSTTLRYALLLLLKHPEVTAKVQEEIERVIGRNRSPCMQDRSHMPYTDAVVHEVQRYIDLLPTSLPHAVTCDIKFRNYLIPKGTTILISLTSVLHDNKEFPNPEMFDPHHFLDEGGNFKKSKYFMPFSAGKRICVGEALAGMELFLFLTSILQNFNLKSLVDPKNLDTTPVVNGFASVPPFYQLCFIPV
Sequence of human CYP1A2, CYP1A2 (gene 1544) (P05177 whole entry, looked up): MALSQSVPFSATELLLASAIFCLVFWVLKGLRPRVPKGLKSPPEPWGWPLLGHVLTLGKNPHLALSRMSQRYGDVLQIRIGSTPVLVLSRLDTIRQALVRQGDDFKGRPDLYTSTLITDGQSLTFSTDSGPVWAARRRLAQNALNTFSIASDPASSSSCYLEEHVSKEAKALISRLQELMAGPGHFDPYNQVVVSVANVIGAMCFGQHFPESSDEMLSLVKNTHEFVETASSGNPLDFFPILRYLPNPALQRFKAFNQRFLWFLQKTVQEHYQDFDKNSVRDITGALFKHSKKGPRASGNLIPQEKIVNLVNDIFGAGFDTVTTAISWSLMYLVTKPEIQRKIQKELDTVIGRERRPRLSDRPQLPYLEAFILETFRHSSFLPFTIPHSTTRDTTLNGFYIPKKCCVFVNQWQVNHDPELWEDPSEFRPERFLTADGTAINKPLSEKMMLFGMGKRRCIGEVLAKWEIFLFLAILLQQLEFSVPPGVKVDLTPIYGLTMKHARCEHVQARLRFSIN
Sequence of Tumor necrosis factor (Homo sapiens) (P01375 whole entry, looked up): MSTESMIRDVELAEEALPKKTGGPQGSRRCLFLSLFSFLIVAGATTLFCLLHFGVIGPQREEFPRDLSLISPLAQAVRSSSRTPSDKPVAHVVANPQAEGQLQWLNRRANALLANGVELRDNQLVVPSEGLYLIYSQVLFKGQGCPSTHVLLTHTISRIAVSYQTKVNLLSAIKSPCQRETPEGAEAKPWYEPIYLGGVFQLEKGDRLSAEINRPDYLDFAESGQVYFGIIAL

In the case of `CC(C=O)Cc1ccc(C(C)(C)C)cc1` (configuration not stated), the outcome in experiment [1], in [2], in [3], in [4], in experiment [5] and in experiment [6] was inactive. The result in experiment [7], in experiment [8], in experiment [9], in experiment [11], in experiment [12] and in experiment [13] was inactive. For the same compound, the concentration at half-maximal activity (AC50) in [10] is 20 µM (active).

As to `c1ccc(Oc2ccccc2)cc1`, the result in [1], in [14], in [2], in [3], in [4] and in [5] was inactive. Also, the result in experiment [6], in experiment [7], in experiment [8], in [9], in experiment [10] and in experiment [11] was inactive. Also, the outcome in experiment [12] and in [13] was inactive.

For `CC(CN=Cc1ccccc1O)N=Cc1ccccc1O` (configuration not stated), the result in [1], in experiment [2], in [3], in experiment [4], in [5] and in [6] was inactive. Also, the outcome in [7], in [8], in experiment [9], in experiment [10], in experiment [11] and in experiment [12] was inactive. Moreover, the outcome in experiment [13] was inactive.

With `CCCCN(CCCC)C(=O)N(CCCC)CCCC`, the outcome in experiment [1], in [4] and in experiment [9] was inactive. Besides, the AC50 is 20 µM (active) in [2]; 9.7 µM (active) in experiment [15]; 24.7 µM (active) in [3]; 20 µM (active) in [5]; 11.2 µM (active) in experiment [6]; 20 µM (active) in [7]. For the same compound, the AC50 was 9.94 µM (active) in experiment [8]; 11 µM (active) in experiment [10]; 15.6 µM (active) in experiment [11]; 7.83 µM (active) in experiment [12]; 20 µM (active) in experiment [13].

Take `CS(=O)(=O)OCCCCOS(C)(=O)=O`: the result in experiment [1], in experiment [14], in [2], in experiment [3], in [4] and in experiment [5] was inactive. The result in [6], in experiment [7], in [8], in experiment [9], in [10] and in experiment [11] was inactive. Also, the result in experiment [12], in experiment [13], in [16] and in [17] was inactive. Moreover, the AC50 in [18] is 16 µM (active).

Take `CCN(CC)C(=O)N(CC)CC`: the outcome in experiment [1], in [2], in [3], in experiment [4], in experiment [5] and in experiment [6] was inactive. Also, the outcome in [7], in experiment [8], in experiment [9], in experiment [10], in experiment [11] and in experiment [12] was inactive. The outcome in [13] was inactive.

On to `C=C(C)C(=O)OCC(CC)(COC(=O)C(=C)C)COC(=O)C(=C)C`, for which the result in experiment [1], in experiment [2], in [4], in experiment [5], in experiment [6] and in [7] was inactive. Moreover, the result in experiment [9], in experiment [10], in experiment [11] and in experiment [13] was inactive. The AC50 in experiment [3] was 19.7 µM (active); in experiment [8], 19.7 µM (active); in experiment [12] it was 8.4 µM (active).
